SMILES strings stand for the structures. Values joined by “and” are separate entries in the source; they are usually repeats but may differ in a detail not shown here. Identical values can stand only once. This is part of a sample that, as a whole, favours compounds with a hit. Of some 83,000 tested, about 20% had one in any assay.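 The endpoint reported here, percent growth, reads 100 for growth as untreated, 0 for no net growth and -100 for all cells dead.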 Active and inactive are the calls of the source. The calls were made as follows: active = growth percent below 10; inactive = the rest.

Common to all, as to assay: NCI-60 one-dose screen, 48 h (100 = growth as untreated, 0 = no growth, -100 = all killed)
Settings in all cases: 10 µM unless noted

In experiment [1] the test system is HCT-15 colon.
Experiment [2] relates to HT29 colon.
Experiment [3] concerns SNB-75 CNS.
Experiment [4] deals with SNB-19 CNS.
For experiment [5], the system named is U251 CNS.
Experiment [6] has as its system PC-3 prostate.
The test system of experiment [7] is SK-MEL-5 melanoma.
The test system of experiment [8] is UACC-62 melanoma.
The test system of experiment [9] is LOX IMVI melanoma.
Experiment [10] relates to SK-MEL-28 melanoma.
Experiment [11] relates to SK-MEL-2 melanoma.
The test system of experiment [12] is EKVX NSCLC.
Experiment [13] deals with SN12C renal.
In experiment [14] the test system is UO-31 renal.
Experiment [15] relates to ACHN renal.
In experiment [16] the test system is CAKI-1 renal.
The test system of experiment [17] is CCRF-CEM leukemia.
Experiment [18] deals with MOLT-4 leukemia.
Experiment [19] relates to TK-10 renal.
Experiment [20] has as its system A498 renal.

Consider `CCOc1ccc2cc(-c3nn(CC4CCNCC4)c4ncnc(N)c34)ccc2c1`, for which the growth was 81.7% (inactive) and 29.8% (inactive) in [1]; 69.6% (inactive) and 18.5% (inactive) in [2]; 52.9% (inactive) and 24.8% (inactive) in experiment [3]; 102% (inactive) and 65.9% (inactive) in [4]; 83.3% (inactive) and 40.2% (inactive) in experiment [5]; 78% (inactive) and 31.4% (inactive) in [6]. Further, the growth in [7] is 90.5% (inactive) and -2.12% (active); in experiment [8], 14.7% (inactive); in experiment [9], 83% (inactive) and 5.47% (active); in experiment [10] it was 104% (inactive) and -35.3% (active); in experiment [11] it was 108% (inactive); in experiment [12] it was 101% (inactive) and 55.6% (inactive). Besides, the growth in experiment [13] was 82.9% (inactive) and 28.9% (inactive); in [14], 68.8% (inactive) and 45.7% (inactive); in experiment [15], 102% (inactive) and 49.5% (inactive); in experiment [16] it was 95.4% (inactive) and 81.9% (inactive); in experiment [17], 88.4% (inactive) and 9.5% (active); in experiment [18], 66.1% (inactive) and -12.1% (active).

`O=C(c1ccc(Cl)cc1)C(NCCO)c1ccc(Cl)cc1` (stereo not given): the growth in experiment [1] was 99.7% (inactive) and 99% (inactive); in experiment [2] it was 109% (inactive) and 92.2% (inactive); in [3] it was 90.1% (inactive) and 81.8% (inactive); in experiment [4], 101% (inactive) and 97.6% (inactive); in experiment [5], 95.9% (inactive) and 102% (inactive); in experiment [6] it was 81.9% (inactive) and 84.4% (inactive). The growth is 91.9% (inactive) and 105% (inactive) in experiment [7]; 85.3% (inactive) and 79.9% (inactive) in experiment [8]; 94.8% (inactive) and 96.1% (inactive) in experiment [9]; 111% (inactive) and 105% (inactive) in [10]; 102% (inactive) in experiment [11]; 103% (inactive) in experiment [12]. Further, the growth in [13] is 99.6% (inactive) and 100% (inactive); in [19], 105% (inactive) and 98.6% (inactive); in experiment [15], 120% (inactive) and 102% (inactive); in experiment [16], 102% (inactive); in experiment [20], 92.7% (inactive) and 110% (inactive); in [17] it was 99.7% (inactive) and 129% (inactive). Also, in experiment [18], the growth was 86.6% (inactive) and 96.6% (inactive).

Consider `CN(C)c1ccc2nc3ccc(N)cc3[n+](-c3ccccc3)c2c1`, for which the growth in experiment [1] was 90.7% (inactive) and 18.7% (inactive); in [2], 32.5% (inactive) and 24.4% (inactive); in experiment [3], 18.6% (inactive) and 52.4% (inactive); in experiment [4], 12.3% (inactive) and 21.1% (inactive); in experiment [5] it was 16% (inactive) and 3.13% (active); in [6] it was 22.2% (inactive) and 7.58% (active). Also, the growth is -5.68% (active) and -77.7% (active) in experiment [7]; 17% (inactive) and 13.4% (inactive) in experiment [8]; 28% (inactive) and 6.03% (active) in experiment [9]; 37.6% (inactive) and 30.9% (inactive) in experiment [10]; 58.2% (inactive) in experiment [11]; 27.8% (inactive) and 12.6% (inactive) in experiment [12]. For the same compound, the growth is 6.72% (active) and -36.4% (active) in experiment [13]; 62.1% (inactive) and 31% (inactive) in experiment [14]; 73.5% (inactive) and 30.8% (inactive) in [15]; 94.2% (inactive) and -40.5% (active) in [16]; 67.5% (inactive) and 41.8% (inactive) in experiment [20]; 24.6% (inactive) and 13.7% (inactive) in experiment [17]. Besides, the growth in [18] is 23% (inactive) and 0.316% (active).

In the case of `CCOc1ccc2c(S(=O)(=O)O)cccc2c1[N+](=O)[O-]`, the growth in experiment [1] was 103% (inactive) and 108% (inactive); in [2], 105% (inactive) and 117% (inactive); in experiment [3] it was 85.7% (inactive) and 93.8% (inactive); in [4], 108% (inactive) and 112% (inactive); in [5] it was 101% (inactive) and 99.9% (inactive); in experiment [6], 93.4% (inactive) and 87.4% (inactive). For the same compound, the growth in experiment [7] is 108% (inactive); in experiment [8], 101% (inactive) and 110% (inactive); in experiment [9], 105% (inactive) and 102% (inactive); in [10], 113% (inactive) and 118% (inactive); in experiment [11], 117% (inactive) and 109% (inactive); in experiment [12], 99.2% (inactive) and 88.5% (inactive). Moreover, the growth in [13] is 106% (inactive) and 103% (inactive); in experiment [14] it was 71.5% (inactive) and 79.1% (inactive); in experiment [19], 104% (inactive) and 126% (inactive); in experiment [15], 103% (inactive) and 105% (inactive); in [20], 95% (inactive) and 116% (inactive); in experiment [17] it was 90.6% (inactive) and 107% (inactive). Besides, the growth in experiment [18] is 86.8% (inactive) and 96.4% (inactive).

Values taken from PubChem BioAssay (NCI).
